Measurements published in PubChem BioAssay AID588549 (Broad Institute, 2011).
About 780 (0.22%) of roughly 360,000 compounds were called active. Rule as the data show it: active = inhibition above about 8.5% (passing the limit was not always enough); inconclusive = no clear call, values can overlap the other calls. The sample as a whole holds a higher share of actives than the screen did.

The molecules below were run on Mycobacterium tuberculosis FadD28 fatty-acid-AMP ligase (assay: inhibitors of FadD28 bisubstrate probe binding, primary screen, biochemical, fluorescence polarization, single point (AID 588549)). Details: at 12.5 µM, active compounds read high.
In the case of `Cc1cccc(CN2CCN(C3CN(Cc4ccccc4)S(=O)(=O)C3)CC2)c1` (centres undefined), the inhibition is reported as -1.16% (inactive).
With `CCN(CC)S(=O)(=O)c1ccc(N2CC(C(=O)NCc3cccnc3)CC2=O)cc1` (centres undefined) the inhibition was -2.96% (inactive).
`COc1cc(O)c2c(=O)c3c(O)c(O)ccc3oc2c1OC` was tested, and the inhibition was -0.783% (inactive).
For `CCC(CC)c1nnc(NC(=O)c2nn(C)c(=O)c3ccccc23)s1`, the inhibition was -1.39% (inactive).
`CC(C)CC(=O)Nc1nnc(S(=O)(=O)N(C)c2ccc(Cl)cc2)s1` was tested, and the inhibition was 19.6% (active).
For `CCS(=O)(=O)Nc1ccc(C2=NN(S(=O)(=O)c3ccc(F)cc3)C(c3ccco3)C2)cc1` (centres undefined), the inhibition was -3.77% (inactive).
In the case of `CCN(CC)C(=O)C1=C(C)N(Cc2ccc(F)cc2)C(=O)C(CC(=O)NC2CCCC2)C1` (centres undefined), the inhibition is reported as -3.83% (inactive).
`COC(=O)[C@H](C(C)C)n1c(C)c(C(C)=O)c(C(C)=O)c1C` was tested, and the inhibition was -1.13% (inactive).
With `CCN(CC)C(CNC(=O)CSc1nnnn1-c1cccc(F)c1)c1ccco1` (centres undefined) the inhibition was -0.979% (inactive).
In the case of `COc1ccc(SCc2noc(C(=O)NCC3CCCO3)c2C(=O)O)cc1` (centres undefined), the inhibition is reported as 0.0895% (inactive).
In the case of `Cc1c(C(=O)CN2CCOCC2)[nH]c2ccccc12`, the inhibition is reported as -2.15% (inactive).
`O=C1c2ccccc2C(=O)N1c1ccccc1S(=O)C(F)(F)F` (centres undefined) was tested, and the inhibition was -3.78% (inactive).
For `CCn1cc(/C=C(\NC(=O)c2ccc(C)cc2)C(=O)NCCN2CCOCC2)c2ccccc21`, the inhibition was 1.23% (inactive).
For `COc1cccc(C2CC(c3cccs3)=NN2C(=O)CSC2=NCCS2)c1OC` (centres undefined), the inhibition was -1.77% (inactive).
For `COCCNC(=O)Nc1ccc2nc(-c3ccco3)c(-c3ccco3)nc2c1`, the inhibition was 20.8% (active).
`c1ccc(CCN2CN=C(Nc3nc4ccccc4o3)NC2)cc1` was tested, and the inhibition was -1.13% (inactive).
In the case of `COc1cccc(C(=O)N/N=C(\C)c2cccc(NC(=O)c3ccc(F)cc3)c2)c1OC`, the inhibition is reported as -4.93% (inactive).
With `CCOC(=O)c1ccccc1N1C(=O)C2Sc3[nH]c(=O)sc3C(/C=C/c3ccccc3)C2C1=O` (centres undefined) the inhibition was 0.286% (inactive).
`CS/C(=C\[N+](=O)[O-])Nc1ccc(C)cc1` was tested, and the inhibition was 2.23% (inactive).
In the case of `O=S(=O)(NCC1OCCc2ccccc21)c1ccccc1` (centres undefined), the inhibition is reported as -0.133% (inactive).
For `O=S(=O)(NCCCCCCNS(=O)(=O)c1c(F)cccc1F)c1ccc2c(c1)OCCO2`, the inhibition was -2.1% (inactive).
For `N#CCN(C(=O)COC(=O)C1CC2CCCC(C1)C2=O)c1ccccc1` (centres undefined), the inhibition was 0.44% (inactive).
`COC(=O)c1cc(Oc2ccc(S(=O)(=O)N3CCOCC3)cc2[N+](=O)[O-])cc(C(=O)OC)c1` was tested, and the inhibition was 0.28% (inactive).
In the case of `CCN(CC(=O)NCc1ccc(F)cc1)S(=O)(=O)c1ccc(Cl)s1`, the inhibition is reported as -3.08% (inactive).
In the case of `Cn1c(=O)cc(SCC(=O)N2CCCC2)c2cc(Cl)ccc21`, the inhibition is reported as -4.85% (inactive).
For `O=c1/c(=C/c2ccc(CNS(=O)(=O)c3ccccc3)o2)sc2n1CCN=2`, the inhibition was -4.15% (inactive).
`COc1ccc(C(=O)NCc2ccc(Cl)cc2)cc1S(=O)(=O)N1CCCC1` was tested, and the inhibition was 39.8% (active).
With `C=CC(=O)OCCOCCOCCOCCOC(=O)C=C` the inhibition was -2.6% (inactive).
`CCCCn1c(N)c(N2CCOCC2)c(=O)n(CC(=O)NCCc2ccccc2)c1=O` was tested, and the inhibition was 0% (inactive).
For `CC(C(=O)N1CCOCC1)N1c2cccc3cccc(c23)S1(=O)=O` (centres undefined), the inhibition was -1.36% (inactive).
In the case of `O=C(OCc1ccc([N+](=O)[O-])cc1)C1CC(=O)N(Cc2ccccc2Cl)C1` (centres undefined), the inhibition is reported as -0.71% (inactive).
For `COc1cccc2c1C(=O)c1c(O)c3c(c(O)c1C2=O)CC(O)(C(C)=NNC(=O)c1ccc(Cl)c(Cl)c1)CC3OC1CC(N)C(O)C(C)O1` (centres undefined), the inhibition was 59.5% (active).
In the case of `COc1ccc(C(=O)NCC2CCCCC2)cc1S(=O)(=O)N1CCCC1`, the inhibition is reported as -0.215% (inactive).
For `COc1ccc(NC(=O)CN(C)C(=O)c2cccc(S(=O)(=O)N3CCN(c4ccccc4)CC3)c2)cc1`, the inhibition was -1.23% (inactive).
`COCCN(C(=O)c1ccccc1F)c1c(N)n(Cc2ccccc2)c(=O)[nH]c1=O` was tested, and the inhibition was -1.47% (inactive).
With `N[C@@H](Cc1ccccc1)C(=O)N1CCC(C(=O)NCC(=O)Nc2ccc(F)cc2)CC1` the inhibition was 0.565% (inactive).
`COc1cccc(C(=O)Oc2cc(C)[nH]c(=O)c2[N+](=O)[O-])c1` was tested, and the inhibition was -0.419% (inactive).
`COc1cccc(OCC(O)CNC(=O)c2oc3c(C)c(C)ccc3c2C)c1` (centres undefined) was tested, and the inhibition was -2.55% (inactive).
For `CC(C)(O)C#Cc1ccc(CNC[C@H]2O[C@@H](n3cnc4c(=O)[nH]c(N)nc43)[C@H](O)[C@@H]2O)s1`, the inhibition was -0.925% (inactive).
In the case of `CCNC(=O)NC(=O)C(C)OC(=O)C1CCN(S(=O)(=O)c2ccccc2F)CC1` (centres undefined), the inhibition is reported as -0.363% (inactive).
For `CCOC(=O)C(CC)/C(C)=N\NC(=O)c1cccc(C)c1` (centres undefined), the inhibition was -0.964% (inactive).
With `O=[N+]([O-])c1ccc(C=Nc2ccc(Cl)cc2Cl)s1` the inhibition was -1.01% (inactive).
With `Cc1nn(C(C)CC(=O)O)c(C)c1C` (centres undefined) the inhibition was -1.05% (inactive).
For `CC(=O)c1c(N2CCN(c3ccc(F)cc3)CC2)nc(=S)n(-c2ccccc2)c1C`, the inhibition was -1.67% (inactive).
In the case of `N#Cc1ccc(C(=O)OCC(=O)NC(=O)NC2CCCCC2)cc1`, the inhibition is reported as -1.55% (inactive).
For `CCCS(=O)(=O)Nc1c(C(=O)O)[nH]c2ccccc12`, the inhibition was 1.47% (inactive).
In the case of `OC(CNC1CCCC1)COc1ccc(F)cc1` (centres undefined), the inhibition is reported as -4.58% (inactive).
For `CCOc1ccc(CN(C)C(=O)c2ccc(=O)[nH]c2)cc1`, the inhibition was -0.407% (inactive).
In the case of `COc1ccc(C(CNC(=O)c2cccc(S(=O)(=O)Nc3ccccc3Cl)c2)N2CCOCC2)cc1` (centres undefined), the inhibition is reported as 0.098% (inactive).
With `Cc1ccc(C(c2sc3nc(C)nn3c2O)N2CCN(c3ccc(F)cc3)CC2)cc1` (centres undefined) the inhibition was -3.79% (inactive).
In the case of `O=[N+]([O-])c1cc(Cl)cc(/C=N/NC(=S)Nc2cc(S(=O)(=O)N3CCOCC3)ccc2Cl)c1O`, the inhibition is reported as 22.5% (active).
For `CC/C(=N\NC(=O)c1ccccc1Cl)c1ccc(Br)s1`, the inhibition was -2.73% (inactive).
`COc1cccc(C2CC(c3ccccc3)=NN2S(=O)(=O)c2ccccc2)c1OC` (centres undefined) was tested, and the inhibition was 9.71% (active).
In the case of `OC1CN=C2Sc3ccccc3N2C1` (centres undefined), the inhibition is reported as -1.93% (inactive).
In the case of `COCCCNC(NC(=O)c1ccc(OC)cc1)C(Cl)(Cl)Cl` (centres undefined), the inhibition is reported as -3.52% (inactive).
`COCCNC(=O)CN(Cc1ccco1)C(=O)CCC(=O)Nc1nccs1` was tested, and the inhibition was -3.92% (inactive).
For `Cc1ccc(-c2csc(NCCc3nc4cc(Cl)c(Cl)cc4n3CCOCCO)n2)cc1`, the inhibition was -0.743% (inactive).
In the case of `Cc1noc(C)c1-c1ccc(C(=O)NCc2ccncc2)c2occc12`, the inhibition is reported as -2.15% (inactive).
For `CN(C(=O)CN1C(=O)CCSc2ccc(S(=O)(=O)N3CCCC3)cc21)c1ccccc1`, the inhibition was -0.827% (inactive).
